cytoskel mod: modifiers of cytoskeleton assembly; HUVEC TNFa F-actin phalloidin imaging, high content; inhibition, % at 2 µM; 91,000 tested, 0.18% active;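 active = inhibition above the batch mean plus 3 SD and confirmed as a hit by visual image inspection, cut at about 30% in these data, passing the limit was not always enough; inconclusive = above the inhibition threshold but rejected on visual inspection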
TNFa cytotox: HUVEC cytotoxicity counter-screen, TNF alpha stimulated. 93,000 tested, 0.17% active. cell count reduction, % at 2 µM. HUVEC TNFalpha-stimulated, Hoechst cell count, imaging;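 active = cell count reduction exceeding the screen mean by over 5 SD, scaled to untreated wells per plate, cut at about 78% in these data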;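 also: cells counted after 24 h of TNF alpha exposure following the 1 h pretreatment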
E-sel TNF inh: TNF alpha driven E-selectin expression inhibition. HUVEC TNFa-induced E-selectin immunofluorescence, high content. inhibition, % at 2 µM. 120,000 tested, 0.71% active;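 active = inhibition above the batch mean plus 3 SD, and confirmed as a hit on visual image review, cut at about 43% in these data; inconclusive = passes the inhibition cutoff but fails visual image review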;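 also: 0% = TNF-stimulated DMSO wells and 100% = unstimulated control wells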
VCAM1 TNFa inh: reduces TNF alpha induced VCAM1 expression in HUVEC. HUVEC TNFa-induced VCAM-1 immunofluorescence, high-content imaging. inhibition, % at 2 µM. 95,000 tested, 0.48% active. AID 802;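 active = inhibition above the batch mean plus 3 SD, with images confirmed as a hit by eye, cut at about 37% in these data; inconclusive = inhibition above that limit but hit not confirmed in images; inactive = inhibition not above that limit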;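 also: 0% = TNF-stimulated DMSO wells and 100% = unstimulated control wells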
Numbers without * were called inactive; ? = inconclusive; · = not tested or not shown. The list is not random: actives were taken first. Their share in the collection is about 1%.

SMILES	cytoskel mod	TNFa cytotox	E-sel TNF inh	VCAM1 TNFa inh
CN(C(=S)Nc1ccccc1)c1ccccc1	·	·	1	·
COc1cccc(N=Cc2c[nH][nH]c2=O)c1	8	-19	-22	3
CCOC(=O)C(Oc1ccc(=O)n(-c2ccccc2)n1)C(C)=O (stereo not drawn)	-13	-31	-2	9
O=C(OCn1ncc(Br)c(Br)c1=O)c1ccc(F)cc1	-7	28	90*	81*
O=C1CC(N2CCN(Cc3ccc4c(c3)OCO4)CC2)C(=O)N1c1ccccc1 (stereo not drawn)	-3	26	13	61*
O=C(Nc1ccc(Cl)cc1)Nc1nnc(CSc2ccc(Cl)cc2)s1	·	·	64*	·
COc1cnn(-c2ccccc2)c(=O)c1SCc1ccc(Cl)c(Cl)c1	16	-19	2	6
Cc1ccccc1NC(=O)NC1(C(=O)NCCCN2CCOCC2)CCCCC1	2	-12	4	4
Cc1ccccc1NC(=O)c1ccccc1NC(=O)c1ccco1	-9	-17	-20	16
Cc1noc(C)c1S(=O)(=O)Nc1ccc(C(=O)NC2CCCCC2C)cc1 (stereo not drawn)	-30	-11	75*	1
CCn1cc(C(=O)C(F)(F)F)c2ccccc21	5	9	4	-12
O=C(O)C1CCCCN1S(=O)(=O)c1ccc(Cl)s1 (stereo not drawn)	-12	-4	7	4
O=C(CCn1c(=O)oc2ccccc21)N1CCN(c2ccccc2F)CC1	0	80*	·	41
CC(C(=O)O)C1SC(=O)NC1=O (stereo not drawn)	4	-15	70*	2
CSc1ccc(/C=N/NC(=O)CN2CCN(Cc3ccc(C)cc3)CC2)cc1	·	·	88*	·
N#Cc1ccccc1CSc1ccc(-c2nc3ccccc3[nH]2)cn1	-28	-1	-13	-5
O=C(Nc1ccc(Oc2ccccc2)cc1)C1CCCN(c2ncccn2)C1 (stereo not drawn)	71*	-5	-23	1
O=C(NCc1ccco1)c1cc(-c2ccc(Cl)cc2)on1	-44	66	·	79*
CCOC(=O)c1c(NC(=O)c2ccc(N3C(=O)C4C5C=CC(C5)C4C3=O)cc2)sc2c1CCCC2 (stereo not drawn)	-12	-28	·	6
CCc1ccc(C(=O)Cn2ncc(Cl)c(Cl)c2=O)cc1	-8	-13	0	16
O=C(CN1C(=O)c2ccccc2C1=O)N1CCN(c2nnc(-c3ccccc3)c3ccccc23)CC1	-11	-7	-8	5
COc1cccc(/C=N/NC(=O)c2c(-c3ccccc3)noc2C)c1	5	0	54*	6
COc1ccc(C(=O)NNC(=O)C(=O)NC(C)c2ccccc2)cc1OC (stereo not drawn)	·	·	14	·
COc1ccc(CN(CC2CCCO2)C(=O)c2cc3sccc3n2C)c(OC)c1 (stereo not drawn)	·	·	-26	·
CN1N=C(C(=O)N2CCc3c([nH]c4ccccc34)C2c2c(F)cccc2Cl)CCC1=O (stereo not drawn)	·	·	10	·
SMILES	cytoskel mod	TNFa cytotox	E-sel TNF inh	VCAM1 TNFa inh
C=CCN(CC=C)S(=O)(=O)c1ccc(NC(=S)NC(=O)/C=C/c2cccc3ccccc23)cc1	-12	2	68*	-10
COC(=O)CN(c1cccc(F)c1)S(C)(=O)=O	6	-14	1	-6
COc1ccc2c(c1)C1CC(C)(NC(=O)C1S(=O)(=O)c1ccc(F)cc1)O2 (stereo not drawn)	·	·	77*	·
C/C(=N\NC(=O)c1cccc(C)c1)c1ccc(N2CCOCC2)cc1	-13	2	100*	-9
NC(=O)NOCc1ccccc1	·	·	68*	·
CCOC(=O)N1CCN(S(=O)(=O)c2ccc(C)c([N+](=O)[O-])c2)CC1	·	·	29	·
O=c1ccc(NS(=O)(=O)c2ccc(Cl)cc2)cn1Cc1ccc(Cl)c(Cl)c1	16	24	-37	-9
Cc1ccn2c(NC(=O)c3ccco3)c(-c3ccccc3)nc2c1	16	-13	-12	97*
Cc1ccccc1-n1ccnc1SCC(=O)O	-8	-3	65*	-18
CC(=O)c1c(C)oc2ccc(N(C(C)=O)S(=O)(=O)c3ccc(Cl)c([N+](=O)[O-])c3)cc12	-20	8	7	88*
Cc1ccc(-n2c([O-])nc(-[n+]3ccccc3)c2C=O)cc1	37*	29	·	10
O=C(NCc1ccco1)C1CC(c2cccc([N+](=O)[O-])c2)=NO1 (stereo not drawn)	26	2	100*	-6
Cc1noc(/C=C/N(C)C)c1S(=O)(=O)N1CCCC(C(=O)NC(C)c2ccccc2)C1 (stereo not drawn)	12	-16	·	10
CC1CC(=O)NN=C1c1ccc(N(C)C)c([N+](=O)[O-])c1 (stereo not drawn)	-36	19	-19	35
Cc1ccc(-n2c(C)cc(/C=c3/sc4nc5ccccc5n4c3=O)c2C)cc1	·	-6	4	5
O=C(OCn1ncc(Br)c(Br)c1=O)c1ccccc1Cl	-4	32	·	34
COc1cc(N2CCCC2)c(OC)cc1/C=c1/sc2nc3ccccc3n2c1=O	31*	-13	·	22
Cc1ccc(C(=O)c2c(NC(=O)c3ccccc3C)sc(C)c2C)cc1	10	-29	100*	0
COc1cc(NC(=O)C(C)C)ccc1NC(=O)c1ccco1	-18	-17	·	14
COC(=O)c1[nH]c2cc(OC)ccc2c1NC(=O)CN1CCC(C(N)=O)(N2CCCCC2)CC1	55*	-15	2	50*
O=C(Nc1ccccc1N1CCOCC1)c1ccc([N+](=O)[O-])cc1	16	-23	21	-6
CCOC(=O)C1CCN(C(=O)c2cn(CCOC)c(=O)c3c2c2ccccc2n3C)CC1	39*	57	-41	-14
COC(=O)[C@@H]1CCCN1C(=O)CCc1nnc(CCC2CCCCC2)o1	·	·	-21	·
Cc1ccc(-c2nnc(N3CCN(C(=O)CN4C(=O)c5ccccc5C4=O)CC3)c3ccccc23)cc1	6	-3	100*	3
O=C(Cn1cc(C(=O)C(F)(F)F)c2cc(Br)ccc21)N1CCOCC1	·	·	61*	·
SMILES	cytoskel mod	TNFa cytotox	E-sel TNF inh	VCAM1 TNFa inh
O=C1C2C3C=CC(C3)C2C(=O)N1c1ccc(N2CCN(c3ccccn3)CC2)c([N+](=O)[O-])c1 (stereo not drawn)	·	·	14	·
COc1cccc(C(C#N)N2CCCCC2)c1O (stereo not drawn)	48*	-12	-14	8
O=C(NCc1nnc(SCC(=O)N2CCCc3ccccc32)o1)c1ccco1	·	·	-25	·
O=C(Cc1ccc([N+](=O)[O-])cc1)NCc1ccccn1	·	·	1	·
Cn1nc(C(=O)OCC(=O)N2CCc3ccccc32)c2ccccc2c1=O	-20	88*	·	77*
CSc1ccc(S(=O)(=O)Nc2ccc3c4c(cccc24)CC3)cc1	-46	18	26	44*
CCc1ccccc1NC1c2ccccc2C(=O)N1Cc1ccco1 (stereo not drawn)	·	·	-17	·
Cc1ccc(-n2ncc3c(N4CCN(c5ccccc5)CC4)ncnc32)c(C)c1	5	·	-4	96*
COc1cccc(NC(=O)CSc2nc3ccccc3cc2Cc2ccccc2)c1	-8	-19	-8	8
CCOC(=O)/C(=C\c1cccnc1)C(=O)c1cc(C(C)=O)c(Nc2ccccc2)s1	·	37	18	54*
Cc1cc(OCC(=O)Nc2ccncc2)c(C)cc1Br	15	-23	66*	-3
Cc1cc(C)c(/C=N/NC(N)=O)c(C)c1/C=N/NC(N)=O	-104	44	-29	69*
CC(C)(C)SCCNC(=O)CN(c1ccc(F)c(Cl)c1)S(C)(=O)=O	9	9	34	6
CCOc1ccc2nc(NC(=O)CSC3=NCCS3)sc2c1	-12	1	29	-4
O=[N+]([O-])c1ccc(/C=N/n2c(COc3ccccc3)n[nH]c2=S)cc1	-3	53	30	43*
CC(NCc1ccc2c(c1)OCO2)C(=O)NC1CCCc2ccccc21 (stereo not drawn)	7	95*	1	·

Compound activity from PubChem BioAssay.
